Compounds without any hit were thinned out: in the full panel of roughly 83,000, 20% have a hit.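 48-hour exposure, single concentration, 96-well plates; percent growth endpoint where 0 means no net growth. Active: below 10.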 Calls of active or inactive are those of the source.
These molecules were tested on SNB-75 CNS (assay: NCI-60 one-dose screen, 48 h (100 = growth as untreated, 0 = no growth, -100 = all killed)). Conditions: 10 µM unless noted.
Protocol: Growth inhibition of the SNB-75 human tumor cell line is measured as a screen for anti-cancer activity. Cells are grown in 96 well plates and exposed to the test compound for 48 hours. Compounds are tested at a single concentration, which is 10^-5 M for most compounds. The reported endpoint is percent growth (GI% or GIPRCNT), where numbers from 0 - 100% represent growth inhibition, and numbers from -100% - 0 represent cell death. For example, a value of 40 represents 60% growth inhibition. A value of 0 means no net growth occurred over the course of the experiment. A value of -40 indicates 40% of cells at the beginning of the experiment died by the end of the experiment. A value of -100 means all cells are dead at the end of the experiment.
NCI-60 Human Tumor Cell Lines Screen was performed using the standard one-dose NCI protocol, which is described in more detail at https://dtp.cancer.gov/discovery_development/nci-60/default.htm.
Compounds with GIPRCNT values below 10 were considered active. Activity score was based on GIPRCNT using the following formula: […]
Score is 0 for GIPRCNT values of 100 or above, 50 for GIPRCNT values of 0, and 100 for GIPRCNT values of -100.

Row | Structure (SMILES) | growth
1 | Cc1ccc(C)c(/C=C2\CN(C(=O)OC(C)(C)C)C/C(=C\c3cc(C)ccc3C)C2=O)c1 | 78.5% (inactive)
2 | O=C1Nc2c(C(=O)O)cccc2/C1=N/c1n[nH]c(=S)s1 | 98.8% (inactive)
3 | COC(=O)c1nc(-c2ccccc2)oc1S(=O)(=O)NCC(c1ccc(Cl)cc1)N1CCOCC1 (stereo not given) | 94.3% (inactive)
4 | COc1ccc(Cn2cc3c(c2-c2ccccc2)CCc2cnoc2-3)cc1 | 44.2% (inactive)
5 | CNCc1cccc2c1OCCOCCOCCNS(=O)(=O)c1ccc(cc1)-c1cnc(N)c(n1)C(=O)N2 | 65.4% (inactive)
6 | CCOC(=O)CC1CSC(Nc2ccccc2)=N1 (stereo not given) | 99.7% (inactive)
7 | CC(=O)OC(c1ccccc1)C1CCOC1=O (stereo not given) | 79.2% (inactive)
8 | Cc1n[nH]c2ccc(Br)cc2c1=O | 102% (inactive)
9 | COc1cc(NC(=O)c2cncnc2Nc2ccc3c(ccn3Cc3ccccn3)c2)cc(OC)c1 | -3.17% (active)
10 | CCN(CC)CCCN1C(=O)c2c(c(C)c3c(oc4ccc(OC)cc43)c2C)C1=O | 109% (inactive)
11 | COc1ccc(C2=CN3CC=CC3CC2=O)cc1 (stereo not given) | 90.9% (inactive)
12 | Cc1ccc2nc(-c3ccc(C(=O)NNC(=S)Nc4ccccc4)cc3)[nH]c2c1 | 99.9% (inactive)
13 | CCOC(=O)c1c(C)nc2ccccc2c1/C=C/c1ccccc1 | 80.1% (inactive)
14 | O=C1c2ccccc2C(=O)c2c1c(C(=O)NCc1ccccc1)c1ccccn21 | 94.9% (inactive)
15 | Nc1[nH]c(=S)nc2oc(-c3ccccc3)c(-c3ccccc3)c12 | 90.3% (inactive)
16 | Cc1c2cccnc2c(C)c2c1c1cc(CO)ccc1n2C | 45.5% (inactive)
17 | COc1cc(-c2nc3cc(Cl)c(Cl)cc3[nH]2)ccc1OCC(=O)N=Nc1c(O)[nH]c2ccc(Cl)cc12 | 6.76% (active)
18 | Cc1ccccc1Nc1cc(O)c2c(=O)cc(-c3ccccc3)oc2c1 | -5.66% (active)
19 | CC1(C)CC[C@]23CC[C@]4(C)[C@H](CC[C@@H]5[C@@]6(C)C/C(=C/c7ccncc7)C(=O)C(C)(C)[C@@H]6CC[C@]54C)[C@H]2[C@H]1OC3 | 61.4% (inactive)
20 | CC1(C)N=C(N)N=C(N)N1c1cccc(CCc2ccccc2)c1 | 63% (inactive)

Row | Structure (SMILES) | growth
21 | C[C@H](C(=O)N(CCc1ccc(Cl)c(Cl)c1)Cc1cncs1)[C@@H]1CC[C@H](C[C@H](C)n2cc(CN3CCC(c4ccc(Cl)cc4)CC3)nn2)O1 | 97.6% (inactive)
22 | CCCCCN(CCCCC)CC(O)c1cc(C)c2ccc3cc(C(C)C)ccc3c2c1 (stereo not given) | 75.8% (inactive)
23 | Cc1ccc(-c2csc(NC(=O)c3ccccc3CN3C(=O)c4ccccc4C3=O)n2)cc1 | 87.3% (inactive)
24 | Cc1nc2cc(O)c(O)cc2cc1Oc1ccc(NC(=O)Nc2ccc(Cl)c(Cl)c2)cc1 | 75.8% (inactive)
25 | CC(=O)O[C@H]1C[C@@H]2C(C)(C)C(=O)CC[C@@]2(C)c2ccc(C(C)C)cc21 | 100% (inactive)
26 | COc1ccc(C(=S)N2CCN(c3ccc(Cl)cc3)CC2)cc1 | 112% (inactive)
27 | CSc1nc(C)c([N+](=O)[O-])c(N)n1 | 98.7% (inactive)
28 | CCN(CC)CCCN1C(=O)c2c(c(C)c3c(oc4ccc(O)cc43)c2C)C1=O | 90.4% (inactive)
29 | COc1ccc(/C=C(/C(=O)n2cnnn2)c2cc(OC)c(OC)c(OC)c2)cc1 | 15.4% (inactive)
30 | C=C(C)[C@@H]1CC[C@]2(C(N)=O)CC[C@]3(C)[C@H](CC[C@@H]4[C@@]5(C)CC[C@H](OCCC#N)C(C)(C)[C@@H]5CC[C@]43C)[C@@H]12 | 85.9% (inactive)
31 | COc1ccc2c(c1)c(/C(O)=C1\COC(=O)C1=O)cn2Cc1ccc(F)cc1 | 104% (inactive)
32 | C#COc1cccc(Nc2ncnc3cc(NC(=O)[C@@H](C)Cl)ccc23)c1 | -7.9% [6.25 µM] (active)
33 | CN1CCN(Cc2ccc(NC(=O)c3cncc(C#Cc4cnc(N)c5ccc(F)cc45)c3)cc2C(F)(F)F)CC1 | -3.01% (active)
34 | CCOC(=O)c1[nH]c2c(c1C)-c1[nH]c(=O)c(S(=O)(=O)c3ccccc3)cc1SC2 | 17% [100 µM] (inactive)
35 | COc1ccc(C#Cc2ccc(=O)oc2-c2cc(OC)c(OC)c(OC)c2)cc1O | 40.1% (inactive)
36 | COc1cccc(-c2cc(-c3cccc(Cl)c3)c(C#N)c(=O)[nH]2)c1 | 30.8% (inactive)
37 | CNC(C)[C@H]1CCC2C3CC=C4C(=O)[C@@H](NC(=O)C=C(C)C)CC[C@]4(C)C3CC[C@@]21C (stereo not given in full) | 22.5% (inactive)
38 | CCN1C2CCC1/C(=C\c1ccc(F)cc1)C(=O)/C2=C/c1ccc(F)cc1 | 40.6% (inactive)
39 | N#Cc1c(-c2ccccc2)nc(SCc2nnc(-c3ccc(Cl)cc3)o2)[nH]c1=O | 93.9% (inactive)
40 | O=c1nc(-c2ccccc2)c2cc(-c3ccc(C(F)(F)F)nc3)ccc2[nH]1 | 117% (inactive)

Source: PubChem BioAssay (NCI)
